Assay outcomes (PubChem)
The list is not random: actives were taken first. Their share in the collection is about 1.5%.
NRP1-CendR mod: alters CendR peptide binding to human NRP-1 | 360,000 tested, 0.85% active | inhibition, % at 25 µM | AID 602438 | FAM-RPARPAR peptide binding to NRP-1, fluorescence polarization;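 active means inhibition or corrected inhibition above about 18%, plus a signal ratio from 0.5 to 1.5, limit read from the data, passing the limit was not always enough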
Target sequence (O14786 whole entry, looked up): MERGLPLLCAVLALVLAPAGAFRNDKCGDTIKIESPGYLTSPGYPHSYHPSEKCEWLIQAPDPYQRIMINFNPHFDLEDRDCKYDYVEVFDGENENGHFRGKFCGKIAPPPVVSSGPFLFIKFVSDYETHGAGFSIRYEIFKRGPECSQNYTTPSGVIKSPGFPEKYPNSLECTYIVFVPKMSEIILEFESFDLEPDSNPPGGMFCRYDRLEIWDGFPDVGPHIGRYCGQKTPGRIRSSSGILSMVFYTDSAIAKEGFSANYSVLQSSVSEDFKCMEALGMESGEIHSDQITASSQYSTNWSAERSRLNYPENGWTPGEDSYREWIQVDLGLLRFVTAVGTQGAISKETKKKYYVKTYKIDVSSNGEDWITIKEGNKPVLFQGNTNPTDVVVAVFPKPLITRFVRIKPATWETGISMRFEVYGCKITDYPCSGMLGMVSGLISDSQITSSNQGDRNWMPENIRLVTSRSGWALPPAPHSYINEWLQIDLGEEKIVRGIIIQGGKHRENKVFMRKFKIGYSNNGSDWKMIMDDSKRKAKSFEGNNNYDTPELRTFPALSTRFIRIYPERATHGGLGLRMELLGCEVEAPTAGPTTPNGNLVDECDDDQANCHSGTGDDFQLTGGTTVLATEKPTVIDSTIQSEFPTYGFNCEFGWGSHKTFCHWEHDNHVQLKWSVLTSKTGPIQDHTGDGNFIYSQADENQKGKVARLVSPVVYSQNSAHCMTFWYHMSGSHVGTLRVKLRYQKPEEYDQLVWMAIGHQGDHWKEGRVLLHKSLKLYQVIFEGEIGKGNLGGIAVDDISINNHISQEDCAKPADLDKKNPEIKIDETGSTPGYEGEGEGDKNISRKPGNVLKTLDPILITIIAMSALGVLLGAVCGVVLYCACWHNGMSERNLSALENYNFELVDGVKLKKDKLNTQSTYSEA
DNA FID counter: displaces DNA intercalator in HCV helicase counter-screen. DNA fluorescent intercalator displacement, fluorescence. inhibition, % at 7.9 µM. 290,000 tested, 0.17% active. AID 1845; in the data active means inhibition above about 37%;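 further: 0% = vehicle and 100% = reference compound; higher means more ethidium bromide displaced from hairpin DNA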
RAD52 anneal inh: blocks human RAD52 DNA annealing | recombinant RAD52 DNA annealing, FRET fluorescence | inhibition, % at 18.7 µM | 360,000 tested, 0.46% active | AID 651710;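 active means every replicate showing at least 50% inhibition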
miR122 inh: inhibitors of miR-122 in Huh7 cells | Huh7 miR-122 Renilla luciferase sensor, 48 h; neutral wells = 0, positive control = 100 | AID 602342 | 340,000 tested, 0.3% active | activation (reporter increase), % at 12.5 µM;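 active means mean replicate activation score at least 90 and every replicate individually at or above 90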;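 further: higher luciferase means less miR-122 activity so hits act as miR-122 inhibitors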
RAD54 branch: RAD54 (human) branch migration inhibition; Q92698; RAD54 Holliday junction branch migration, FAM/BHQ fluorescence; inhibition, % at 10.4 µM; 360,000 tested, 0.14% active;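 active means mean normalized replicate activity at least 40 and at least half of replicates scoring 40 or more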;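 further: 0% = median of neutral control wells and 100% = median of positive control wells; inhibitors cause a drop in the FAM fluorescence signal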
Glyco luc inh: blocks N-linked glycosylation in D54 reporter cells. D54 ERlucT glycosylation luciferase reporter, 24 h; percent of 100 nM tunicamycin response. reporter increase, % at 12.5 µM. 360,000 tested, 0.23% active. AID 588692;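 active means mean luciferase reporter signal, scaled so untreated is 0 and the glycosylation-blocking control 100, at or above a set limit in every replicate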;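 further: luciferase carries N-glycosylation sites so blocking glycosylation raises the light; 0% = median of neutral control wells and 100% = median of 100 nM tunicamycin wells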
* marks the source's active call; other numbers are inactive results; / = no result shown; ! = not active in a repeat; [ ] = dose if it differs, or a comment.

SMILES	NRP1-CendR mod	DNA FID counter	RAD52 anneal inh	miR122 inh	RAD54 branch	Glyco luc inh
COc1ccc2c3c(n(C)c2c1)[C@H](CO)N(C(=O)Nc1ccc(F)cc1)CC31CCN(Cc2ccccc2F)CC1	/	/	54.5*	/	/	/
COC(=O)c1cn(C(=O)c2ccc(Br)o2)c2ccccc12	25.2*	1.8	/	-3.8	5.3	5.4
Cc1ccc(C)c(NC(=S)NC(NC(=O)N(C)C)C(Cl)(Cl)Cl)c1 (configuration not stated)	17.6	-8.0	/	4.3	8.5	0.0
Cc1ccc(/C=C(/NC(=O)c2ccccc2)C(=O)NCCc2c[nH]c3ccccc23)o1	-9.9	-12.9	/	-3.2	-7.5	1.5
C/C(=N\NC(=O)c1ccc(-c2ccccc2)cc1)c1ccco1	13.0	-26.0	-32.2	3.5	-7.8	3.8
COc1ccc(CNC(=O)c2cc3c(=O)n4cccc(C)c4nc3n(CC3CCCO3)c2=N)cc1 (configuration not stated)	-2.7	20.6	-66.5	0.7	-25.4	1.1
COc1ccc2c3c(n(C)c2c1)[C@H](CO)NCC31CCN(Cc2ccncc2)CC1	/	/	-7.1	/	/	/
O=C(Nc1ccc2c(c1)OCO2)O[C@@H]1C[C@H]2CCC(=O)N3CC[C@@H](C1)[C@@H]23	20.6*	-16.2	4.2	-5.1	-6.7	0.9
COCc1cn(CC[C@H]2CC[C@@H](NC(=O)Nc3ccc(Cl)cc3)[C@H](CO)O2)nn1	/	/	-2.5	/	-6.0	/
CC1CCN(C(=O)c2[nH]cnc2C(=O)NCc2ccc(CNC(=O)OC(C)(C)C)cc2)CC1	30.0*	/	-11.6	-5.1	3.0	-1.8
NC(=O)c1ccc(N=Cc2ccc([N+](=O)[O-])s2)cc1	-17.3	-3.4	-10.1	/	/	43.9*
Cn1c(=O)c2[nH]c(CCCc3ccc([N+](=O)[O-])cc3)nc2n(C)c1=O	30.0*	/	-26.7	/	/	7.0
CCCCCC(=O)N(O)C1CC(=O)N(c2ccccc2)C1=O (configuration not stated)	0.7	0.3	/	-10.4	/	23.8
COc1ccc(C#Cc2ccc3c(c2)[C@H]2[C@H](CCN2C(=O)c2ccncc2)[C@@H](CO)N3)cc1	/	/	51.0*	/	/	/
CN(C)CC/C=C1/c2ccccc2Sc2ccc(Cl)cc21	26.9*!	8.4	41.4	10.7	9.4	-3.2
CCOc1ccc(CCNC(=O)C2(c3ccccc3)CC2)cc1OCC	19.5*	-45.0	-1.3	7.0	-7.7	-2.1
CCS(=O)(=O)N1CC2(CN(C(=O)c3ccc(F)cc3)[C@H](CO)c3[nH]c4cc(OC)ccc4c32)C1	/	/	3.0	/	/	/
NC(=O)CC(NC(=O)Cc1ccc(Br)cc1)c1ccc(NCC2CC2)c([N+](=O)[O-])c1 (configuration not stated)	-38.9	/	-28.6	-0.2	-4.4	44.9*
CCC(=O)N1CC(=O)N2[C@@H](CO)[C@H](c3ccc(C#CCc4ccccc4)cc3)[C@@H]2C1	/	/	10.4	/	/	/
CCS(=O)(=O)N1[C@@H](CO)[C@@H](c2ccccc2)C12CN(C(=O)C1CCCCC1)C2	/	/	-12.5	/	/	/
OC[C@@H]1[C@H](c2ccccc2)C2(CN(CCC(F)(F)F)C2)N1Cc1cccnc1	/	/	-3.9	/	/	/
C[C@H]1CN([C@@H](C)CO)C(=O)Cc2cc(NC(=O)CCC(F)(F)F)ccc2O[C@H]1CN(C)S(=O)(=O)c1ccc(Cl)cc1	16.6	/	18.7	79.0[16.7 µM]	-9.7	32.4*
COC(=O)CSc1nnc(-c2c[nH]c3ccccc23)o1	-35.9	-8.8	-5.5	-5.7	-4.0	0.9
CCS(=O)(=O)N1CC2(CN(Cc3ccccc3F)[C@H](CO)c3[nH]c4cc(OC)ccc4c32)C1	/	/	-21.3	/	/	/
Cc1nc(CSc2ccc(Br)cc2)cs1	20.3*	-11.3	3.5	3.7	-3.4	-0.5
CCn1c(N)c(C(=O)NCc2cccnc2)sc1=S	25.8*	-5.8	/	0.0	0.5	0.6
NC(=O)c1ccc(C(F)(F)F)cn1	-1.7	0.6	-11.7	-7.7	-3.2	2.4
COc1ccc2c3c(n(C)c2c1)[C@H](CO)NCC31CN(Cc2ccc(-c3ccccn3)cc2)C1	/	/	89.2*	/	/	/
O=C(/C=C/c1ccccc1)c1ccc(NC2=NCCCS2)cc1	-11.3	-0.4	26.9	-15.3	-3.6	11.4
